The list is not random: actives were taken first. Their share in the collection is about 21%.
Pf growth 96h = inhibits malaria parasite growth, 96 h; P. falciparum luciferase reporter growth, 96 h; Potency, µM (doses to about 28.7 µM), without a hit: at the top dose activity change, negative = inhibition, most hits filed as inhibitors; AID 504834; actives 6.9% (n = 320,000); also: potency is read from the fitted curve at half-maximal effect; % is scaled to controls: 0 for no effect and ±100 for the full control effect
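P. falciparum expressing integrated firefly luciferase grown in erythrocytes (2% hematocrit, 0.05% parasitemia final) with compounds for 96 hours at 37 C, 5% CO2. Growth inhibition read as loss of luminescence after adding luciferase detection reagent.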
CHX counter = affects cycloheximide protein synthesis inhibition readout, counter-screen. cell reporter, cycloheximide protein synthesis inhibition counterscreen. max response, %. actives 12% (n = 300,000). AID 2314; in the data active = max response mostly above about 13%, no sharp cut-off; inactive = mostly below about 14%; also: read at 38.3 µM for the half of the compounds with a filed dose; 0% is about no effect
NS1 inh = influenza NS1 inhibition | Potency, µM (titrated, usually from 46.1 µM), for inactives: top-dose activity, positive = more growth | actives 0.4% (n = 270,000); calls by dose curve; also: potency is read from the fitted curve at half-maximal effect; actives are rising curves; nearly all actives have a fitted effect of over 50% in size
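Recovery from NS1-induced slow growth read by OD600 in budding yeast switched to galactose assay medium (pH 6.0, -URA) at 1:100 dilution. Compound 23 nl per well; the matching strain lacking NS1 serves as control.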
SARS PLpro yeast = inhibitors of SARS-CoV papain-like protease in yeast; S. cerevisiae expressing SARS-CoV PLpro, growth rescue; Potency, µM (titrated, usually from 32.9 µM), inactives show at the top dose activity, positive = growth rescue, actives largely listed as activators; actives 0.19% (n = 330,000); calls by dose curve; also: potency is read from the fitted curve at half-maximal effect; 0% is about no effect; nearly all actives have a fitted effect of over 55% in size
Pf growth 48h = P. falciparum growth inhibition at 48 hours (one generation) | actives 5.9% (n = 310,000) | AID 504832 | P. falciparum luciferase growth in erythrocytes, 48 h | Potency, µM (highest dose often 28.7 µM), without a hit: at the top dose activity change, negative = inhibition, usual class: inhibitors; also: potency is read from the fitted curve at half-maximal effect; % is scaled to controls: 0 for no effect and ±100 for the full control effect
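Growth was read as firefly luciferase luminescence after a 48 h, 37 C, 5% CO2 exposure of compounds to reporter-bearing P. falciparum cultures (0.1% parasitemia, 2% hematocrit final) in Albumax-supplemented RPMI 1640.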
Shiga inhibitor = blocks Shiga toxin action in Vero cells; actives 9.2% (n = 290,000); AID 2315; inhibition, % at 38.7 µM; Vero cells, Shiga toxin protein synthesis inhibition reporter; in the data active = inhibition mostly above about 28%, no sharp cut-off; inactive = mostly below about 43%; also: 0% is about no effect
An asterisk follows results filed as active; i = inactive; ? = inconclusive; · = no result shown; [ ] = another dose, or the depositor's remark. Unless noted, calls follow the shape of the dose curve; as a rule, active = well fitted inhibition curve with a large enough effect; inconclusive = small, poorly fitted or top-dose-only effect, or another doubt; inactive = no such curve, though single readings can be large or run the other way.

SMILES	Pf growth 96h	CHX counter	NS1 inh	SARS PLpro yeast	Pf growth 48h	Shiga inhibitor
O=C(O)CCn1c(=S)n(CCC(=O)O)c2ccccc21	?	-4	-40%	0%	0%	17
O=C(Nc1ccccc1Cl)NC1CCCCCCC1	?	40*	-4%	-4%	32%	57*
COc1ccc(/C=C\c2onc(C)c2S(=O)(=O)N2CCC(C(=O)NCc3ccco3)CC2)cc1	13µM*	-2	5%	0%	?	7
[O-][n+]1ccccc1SSc1cccc[n+]1[O-]	0.48µM*	·	·	·	0.85µM*	·
O=C1c2cccnc2C(Nc2ccccc2Br)N1Cc1ccco1 (stereo not given)	32%	-1	·	2%	-22%	43
COc1cc(CCN2C(=O)N[C@@H](CCc3ccccc3)C(C(C)=O)=C2C)cc(OC)c1OC	?	-2	-37%	4%	?	-4
CCC(O)CNC(=O)NC(=C(Cl)Cl)c1ccc(C)c(F)c1 (stereo not given)	-26%	-2	-4%	10%	?	-5
COc1ccc(C2=NN(c3ccccc3)C(=O)/C2=C\c2ccc(O)c(OC)c2)cc1	?	14	·	-1%	13µM*	22
COc1ccc2c(=O)c(-c3nc(C)cs3)coc2c1	-7%	45*	-30%	-12%	221%	79*
COc1ccccc1Nc1nc(N)nc(CSC(=S)N2CCCCC2)n1	25%	31*	-59%	3%	-2%	59*
Cc1cc(C)n(-c2cc(-n3nc(C)cc3C)ncn2)n1	·	8	2%	?	37%	-3
Cc1cc(C)cc(NC(=O)c2nnn(Cc3cc(C)ccc3C)c2N)c1	10µM*	-3	-18%	-8%	?	14
O=C(Nc1ccccc1-c1nnn(CC(=O)N2CCCc3ccccc32)n1)c1ccc(Cl)cc1	12µM*	-2	3%	12%	?	9
CC(C(=O)Nc1ccccc1-c1ccccc1)N1CCN(S(=O)(=O)c2ccccc2)CC1 (stereo not given)	9.3µM*	-3	-17%	5%	6.6µM*	-7
C[N+](C)(C)C(Cc1c[nH]c2ccccc12)C(=O)[O-] (stereo not given)	2%	-3	3%	0%	11%	1
O=C(NCc1ccco1)c1ccccc1NC(=O)C1CC(=O)N(c2ccc(Cl)cc2)C1 (stereo not given)	7.4µM*	1	-19%	-1%	-17%	-4
Cc1nc([N+](=O)[O-])cn1-c1nc2ccccn2c1[N+](=O)[O-]	3%	-1	-9%	2%	-1%	-4
Cc1cc(C(=O)Nc2ccc(OCc3ccccc3)cc2)c(C)o1	28%	24*	-5%	-2%	-23%	81*
Cc1ccc(/C=C2/CNC/C(=C\c3ccc(C)cc3)C2=O)cc1	·	67*	·	·	·	86*
CC(C)(C)c1ccc(C(=O)OCCN2CCCCC2)cc1	5.9µM*	22*	0%	-3%	27%	55*
COc1ccc(-c2cn(Cc3ccc(C(=O)c4ccccc4)cc3)nn2)cc1	85%	43*	38%	4%	86%	62*
O=C(O)CSc1nnc(-c2ccccc2)o1	11%	-2	4%	2%	-16%	37
CCOC(=O)c1sc(NC(C)=O)nc1-c1ccccc1	130%	18	4%	1%	-1%	19
O=C(Cc1csc(-c2ccccc2)n1)NCc1cccs1	31%	24*	·	-6%	40%	37*
CC[C@]12CCCN3CCc4c(n(c5ccccc45)[C@](O)(C(=O)OC)C1)[C@@H]32	2%	·	·	-12%	?	·
SMILES	Pf growth 96h	CHX counter	NS1 inh	SARS PLpro yeast	Pf growth 48h	Shiga inhibitor
O=C(/C=C/Nc1ccccc1Br)c1ccccn1	?	-7	-92%	·	-71%	-20
Cc1cc(OC(=O)N(C)C)nn1C(=O)N(C)C	·	-7	·	·	·	-5
COc1cc2c(cc1OC)C(COc1ccc(C(C)C)cc1)NCC2 (stereo not given)	12µM*	-2	-1%	0%	?	-3
O=C(O)C1(C(=O)O)CCC1.[NH2-].[NH2-].[Pt+2]	-8%	-4	·	·	-8%	-10
COc1cccc(-c2nc(-c3ccccc3)nc(N3CCN(C)CC3)c2C#N)c1	?	-2	·	0%	-8%	17
CCOc1ccc2nc(/N=C/c3c(C)[nH]n(-c4ccccc4)c3=O)sc2c1	-3%	30*	-17%	-47%	100%	61*
Cc1ccc(-c2nc(C=Nc3cccc(C)c3)c(O)o2)cc1	-18%	14	·	4%	35%	67
Cc1noc(C)c1C(=O)OC(C)C(=O)N(C)c1ccccc1 (stereo not given)	?	·	·	-9%	6%	·
Cc1ccc(N(CC(=O)Nc2ccccc2-c2ccccc2)S(=O)(=O)c2ccccc2)c(C)c1	?	-1	?	-9%	12µM*	-3
O=C(Nc1cccc(Cl)c1)NC1CCN(C2CCCCC2)C1 (stereo not given)	12µM*	-2	-10%	7%	?	·
COc1ccccc1N1CCN(CC(O)COc2ccc(S(=O)(=O)N3CCOCC3)cc2)CC1 (stereo not given)	8.3µM*	-2	-4%	-3%	·	-5
CCOC(=O)N1CCN(C(=O)c2cc(COc3c(F)cccc3F)on2)CC1	?	74*	-34%	2%	23%	129*
ClC(=Nc1cccc2ccccc12)N(c1ccccc1)c1ccccc1	·	·	-7%	·	·	·
O=C(COc1ccc2ccc(=O)oc2c1)NCCCN1CCCC1=O	-15%	-13	7%	-2%	25%	-5
NNC(=O)c1ccc(CSc2nc3ccccc3s2)cc1	-20%	14	19%	0%	5%	54*
CCN(CC)S(=O)(=O)c1ccc(Cl)c(C(=O)OC2CC(C)OC2=O)c1 (stereo not given)	15%	-3	7%	-1%	6%	-9
COc1ccc2nc(N3CCC(O)CC3)c(C#N)cc2c1	-4%	36*	-4%	25%	35%	92
CC1CCCC(C)N1/N=C/c1cc(Br)c(O)c(Br)c1 (stereo not given)	26%	-4	-31%	10%	17%	2
COc1ccc(Oc2ccc(/C=C/C(=O)c3ccc(O)cc3)cc2[N+](=O)[O-])cc1	12µM*	7	11%	-13%	12µM*	20

Screens: PubChem, National Center for Advancing Translational Sciences (NCATS)
